High-throughput results deposited in PubChem by National Center for Advancing Translational Sciences (NCATS).
Only some compounds are listed: those with a hit (about 19% of all), similar ones and a draw of the others.
VP16 counter: Gal4-VP16 reporter inhibition counter-screen | Drosophila S2 Gal4-VP16 UAS-luciferase, luminescence, 20 h | Potency, µM (doses to about 53.6 µM), usual class: inhibitors | 310,000 compounds, 3.5% hits | AID 2546;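 also: Gal4-VP16 expression switched on by copper sulfate through the metallothionein promoter; nearly all actives have a fitted effect of over 50% in size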
DT40 TDP1 CPT: growth inhibition of DT40 Tdp1-/-;hTDP1 cells with camptothecin (screen for TDP1 inhibitors) | chicken DT40 Tdp1-/-;hTDP1 cells + 20 nM CPT, ATP luminescence, 48 h | Potency, µM (titrated, usually from 46.2 µM), actives largely listed as inhibitors | 420,000 compounds, 12% hits; also: nearly all actives have a fitted effect of over 55% in size
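Chicken DT40 Tdp1-/- cells complemented with human TDP1, 400 cells/well, exposed to compounds plus 20 nM camptothecin for at least 48 h at 37 C; viability read as ATP content by CellTiter-Glo luminescence.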
RORg inh: blocks mouse ROR gamma transcriptional activity; P51450; AID 2551; Drosophila S2 Gal4-RORgamma UAS-luciferase reporter, 20 h; Potency, µM (highest dose often 53.6 µM), actives largely listed as inhibitors; 310,000 compounds, 5.4% hits; also: nearly all actives have a fitted effect of over 60% in size
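Drosophila S2 cells stably expressing Gal4-DBD/mouse RORγ fusion under metallothionein promoter plus UAS-luciferase; compound 1 h, then 700 uM CuSO4 induction for 20 h at ambient temperature; inhibition read as reduced luminescence.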
TDP1 block: TDP1 (human) enzyme inhibition. 350,000 compounds, 0.28% hits. Potency, µM (top dose mostly 130 µM), usual class: inhibitors. Q9NUW8. AID 485290. recombinant TDP1, AlphaScreen DNA substrate cleavage; also: nearly all actives have a fitted effect of over 40% in size
Target sequence (Q9NUW8 whole entry, looked up): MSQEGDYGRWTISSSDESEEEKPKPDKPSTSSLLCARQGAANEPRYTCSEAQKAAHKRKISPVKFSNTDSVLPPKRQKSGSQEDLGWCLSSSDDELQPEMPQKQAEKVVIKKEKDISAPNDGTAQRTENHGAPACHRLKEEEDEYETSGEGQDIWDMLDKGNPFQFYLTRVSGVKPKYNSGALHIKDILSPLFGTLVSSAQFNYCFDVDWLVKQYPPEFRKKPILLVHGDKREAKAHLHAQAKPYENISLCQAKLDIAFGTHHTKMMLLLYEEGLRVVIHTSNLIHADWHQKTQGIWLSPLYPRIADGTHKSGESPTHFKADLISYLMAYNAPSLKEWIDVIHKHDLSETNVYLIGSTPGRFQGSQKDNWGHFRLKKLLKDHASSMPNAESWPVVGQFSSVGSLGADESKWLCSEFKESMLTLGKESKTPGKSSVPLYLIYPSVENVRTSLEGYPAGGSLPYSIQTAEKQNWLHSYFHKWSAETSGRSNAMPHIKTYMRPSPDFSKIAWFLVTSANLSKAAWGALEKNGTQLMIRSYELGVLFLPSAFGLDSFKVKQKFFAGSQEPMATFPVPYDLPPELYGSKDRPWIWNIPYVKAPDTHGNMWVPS
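Here, a 5' biotin and 3' phosphotyrosine-FITC DNA oligonucleotide reports Tdp1 activity: intact substrate bridges AlphaScreen beads, while cleavage leaves a 3' phosphate and drops signal. All incubations at room temperature.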
DT40 TDP1 no CPT: qHTS for Inhibitors of human tyrosyl-DNA phosphodiesterase 1 (TDP1): qHTS in cells in absence of CPT; DT40 Tdp1-/- hTDP1 cells, no CPT, ATP luminescence, 48 h; Potency, µM (series often up to 46.2 µM), usual class: inhibitors; 420,000 compounds, 15% hits; AID 686978, 2013; also: nearly all actives have a fitted effect of over 55% in size
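Stably hTDP1-transfected Tdp1-null chicken DT40 cells were treated with library compounds minus camptothecin and grown for at least 48 hr at 37 °C, after which cellular ATP was quantified by luminescence.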
A number is an active result; . = inactive; ? = inconclusive; / = no result shown; [ ] = dose if it differs, or a comment. Calls follow the shape of the dose curve; as a rule, active = well fitted curve in the direction sought with a large enough effect; inconclusive = small, poorly fitted or top-dose-only effect, or another doubt; inactive = no such curve, though single readings can be large; an effect the other way counts as inactive or inconclusive.

SMILES | VP16 counter | DT40 TDP1 CPT | RORg inh | TDP1 block | DT40 TDP1 no CPT
COc1ccc(CC(=O)N2CCN(c3ccc(F)cc3)CC2)cc1 | . | . | . | . | ?
Oc1ccc(Cl)cc1C1=NCCNC(C(F)(F)C(F)F)=C1 | . | . | . | . | .
Cc1ccc(NC(=O)c2oc3ccccc3c2NC(=O)c2cc3ccccc3o2)cc1 | / | ? | / | . | 16µM
Cn1nnc2c(N3CCN(Cc4ccccc4)CC3)ncnc21 | / | ? | / | / | 16µM
O=C(NN=C1CCN(Cc2ccccc2)CC1)c1cc(Br)ccc1O | ? | . | 3.5µM | . | .
O=C(NCCC1CCCCN1S(=O)(=O)c1cccs1)C(=O)Nc1cccc(F)c1 (stereo unspecified) | / | 23µM | / | . | 15µM
O=C(Nc1nc2ccccc2s1)c1cc2c(s1)-c1ccccc1OC2 | ? | ? | . | . | ?
Cc1ccc2nc(Nc3ccc(C)c(F)c3)c3nncn3c2c1 | / | 18µM | / | . | 15µM
CC(=O)C1=C(c2ccc(C)c(C)c2)N(C(C)=O)n2c(nnc2-c2ccc(Cl)cc2)S1 | / | 5.2µM | / | . | 4.6µM
O=C(CCC1CCCC1)N1CCc2c([nH]c3ccccc23)C1c1ccc(F)cc1 (stereo unspecified) | / | ? | / | . | ?
CCOC(=O)c1ccc(-c2ccc(N3C(c4ccsc4)=Cc4ccc(F)cc4C3c3c[nH]c4ccc(C#N)cc34)cc2)cc1F (stereo unspecified) | / | . | / | / | ?
CC(C)CCNC(=O)Nc1ccc2c(c1)N(C)C(=O)c1ccccc1S2 | / | 14.6µM | / | . | 16.4µM
Cc1cc(SCC#N)n2nc(C)c(-c3ccc(Cl)cc3)c2n1 | ? | . | 16µM | . | .
O=C1Cc2cc(S(=O)(=O)N3CCCCC3)cc3c2N1CCC3 | / | . | / | . | .
Cn1nnc2c(N3CCN(c4ccc(F)cc4)CC3)ncnc21 | / | ? | / | . | ?
CCC(=O)N1c2ccc(S(=O)(=O)CCC(=O)N3CCN(c4ccc(F)cc4)CC3)cc2CC1C (stereo unspecified) | / | 15µM | / | . | 13µM
O=C(CSc1ncnc2c1nnn2-c1ccc(F)cc1)NCc1ccco1 | . | ? | ? | . | 14.6µM
Cc1nn(S(=O)(=O)c2ccc(Br)cc2)c(C)c1S(=O)(=O)N1CCCCCC1 | / | . | / | . | .
CCc1ccccc1NC(=O)COc1ccc(C(=S)N2CCCC2)cc1 | . | . | . | . | .
CCN(CC)CCCn1c2c(c(SCC(=O)Nc3ccc(F)c(F)c3)nc1=O)CCC2 | / | . | / | . | .
COc1ccc(-c2cccc3c2OC(CNC(=O)c2ccccc2-n2cccn2)C3)nn1 (stereo unspecified) | / | .[9.04 µM] | / | / | ?
Cc1cnc(/C=C/c2ccc(N(C)C)cc2)cn1 | / | 3.16µM | / | / | 2.82µM
Nc1ccc(Oc2ccc3nc(-c4ccccc4)c(-c4ccccc4)nc3c2)cc1 | . | ? | ? | . | 21µM
Cn1c(=O)[nH]c(=O)c2c1nc(N1CCNCC1)n2Cc1ccccc1 | . | . | . | / | .
CCC(C)NC(=O)NC1C(NC(=O)NC(C)CC)N(C)C(=O)N1C (stereo unspecified) | . | . | . | . | .
SMILES | VP16 counter | DT40 TDP1 CPT | RORg inh | TDP1 block | DT40 TDP1 no CPT
Cc1cc(=O)oc2c(C)c(OCC(=O)Nc3cccnc3)ccc12 | . | . | . | . | .
COc1ccccc1NCCC#N | . | . | . | . | .
Cn1c(O)c(N=NC(=O)c2cccc(S(=O)(=O)N3CCCCC3)c2)c2ccccc21 | . | 16.4µM | . | . | ?
CCOC(=O)c1cc(-c2ccc(F)cc2)n(CC(=O)NC2CCCCCC2)c1C | / | 16.4µM | / | . | 14.6µM
Cn1nc(CC(=O)NCc2ccc(F)cc2)c2ccccc2c1=O | ? | 13µM | . | . | 18µM
CCN1C(=O)[C@H]2[C@@H](c3ccc(-c4cccc(Cl)c4)c(OC)c3)N[C@@](Cc3ccccc3)(C(=O)OC)[C@H]2C1=O | / | ? | / | . | 18.4µM
Cc1ccccc1OCc1nc(-c2ccc(NC(=O)c3ccco3)cc2)no1 | . | ? | . | . | 23.1µM
CCOC(=O)c1c(C)oc2c1c(C(c1ccccc1)N1CCOCC1)c(O)c1ccccc12 (stereo unspecified) | 10µM | ? | ? | . | 18.4µM
Cc1cnc2c(C(=O)O)cnn2c1 | . | . | . | . | .
C=CCn1c(SC)nc2sc3c(c2c1=O)CCc1ccccc1-3 | . | ? | . | . | ?
